Compounds with a hit are over-represented: about 3% of the library has one in this group of screens.
MITF TRPM1 inh = reduces MITF-dependent TRPM1 promoter luciferase signal. hit rate 0.83% among 330,000. AID 488899. inhibition, % at 12.5 µM. SK-MEL-5 TRPM1 promoter luciferase, 24 h;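 active means mean inhibition across replicates of 60% or more, whatever share of single replicates reaches that level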
ABHD5 PLIN5 PPI = ABHD5-PLIN5 protein interaction inhibition. Q00G26+Q8WTS1. Split G. princeps luciferase complementation, luminescence, 4 h. inhibition, % at 4 µM. hit rate 0.78% among 360,000;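 active means inhibition above the mean inhibition across every tested compound plus 3 SD, cut at about 22% in these data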
Target sequence (Q00G26 whole entry, looked up): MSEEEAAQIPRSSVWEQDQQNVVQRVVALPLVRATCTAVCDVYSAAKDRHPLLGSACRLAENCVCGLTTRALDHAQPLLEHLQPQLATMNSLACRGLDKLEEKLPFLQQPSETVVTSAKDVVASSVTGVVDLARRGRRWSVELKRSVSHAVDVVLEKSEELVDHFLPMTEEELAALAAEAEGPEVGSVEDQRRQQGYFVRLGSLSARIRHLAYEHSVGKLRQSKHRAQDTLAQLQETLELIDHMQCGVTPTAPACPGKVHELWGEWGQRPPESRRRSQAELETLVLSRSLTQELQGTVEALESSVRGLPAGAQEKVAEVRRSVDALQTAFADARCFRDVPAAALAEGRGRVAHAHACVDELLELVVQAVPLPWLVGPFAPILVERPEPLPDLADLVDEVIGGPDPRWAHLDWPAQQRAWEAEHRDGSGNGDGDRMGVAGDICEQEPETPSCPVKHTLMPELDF
Target sequence (Q8WTS1 whole entry, looked up): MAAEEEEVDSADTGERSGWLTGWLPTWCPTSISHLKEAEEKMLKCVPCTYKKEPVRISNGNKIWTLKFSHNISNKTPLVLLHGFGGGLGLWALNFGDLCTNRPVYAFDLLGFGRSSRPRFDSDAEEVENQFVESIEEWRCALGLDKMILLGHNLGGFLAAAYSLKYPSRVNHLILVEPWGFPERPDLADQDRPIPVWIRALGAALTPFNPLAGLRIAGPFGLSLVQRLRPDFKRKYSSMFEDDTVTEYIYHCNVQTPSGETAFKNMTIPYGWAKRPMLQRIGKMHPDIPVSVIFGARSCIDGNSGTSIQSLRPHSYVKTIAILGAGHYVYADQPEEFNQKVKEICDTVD
HIF-2a block = HIF-2a inhibition. 786-0 RCC cells HIF-2a reporter, luciferase luminescence, overnight. inhibition, % at 18.8 µM. hit rate 0.72% among 360,000;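 active means inhibition of the luminescence signal of 40% or more relative to plate controls, in a single-dose primary screen at 18.75 µM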
CF NFkB inh = cystic fibrosis NF-kB activation inhibition; AID 588850; KKLEB NF-kB-GFP reporter, PAF-induced, GFP fluorescence overnight; inhibition, % at 5 µM; hit rate 0.86% among 360,000;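 active means at least 50% inhibition at 5 µM, scaled per plate between neutral and stimulator controls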;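 further: PAF is a Pseudomonas aeruginosa culture filtrate used as stimulus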
Peg3 promoter = inhibitors of Peg3 promoter | HeLa PEG-Prom luciferase reporter, luminescence, overnight | inhibition, % at 20 µM | hit rate 1.7% among 360,000 | AID 588405;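 active means inhibition of at least 50% at 20 µM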
KKLEB tox = reduces viability of KKLEB cystic fibrosis airway cells. KKLEB CF airway cells viability, ATPlite luminescence, overnight; hits give low values; cells stimulated with P. aeruginosa culture filtrate. activity change (cytotoxicity), % at 5 µM. hit rate 0.36% among 360,000. AID 602141;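 active means corrected activity change at or below -50% at 5 µM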
A number is an active result; – = inactive; · = no result given.

SMILES	MITF TRPM1 inh	ABHD5 PLIN5 PPI	HIF-2a block	CF NFkB inh	Peg3 promoter	KKLEB tox
O=C(O)C1Cc2ccccc2CN1S(=O)(=O)c1ccc(Cl)cc1 (stereo unspecified)	–	–	–	59	–	-78
O=C(Cc1ccccc1)Nc1ncnc2c1C(c1ccccc1)c1c(ccc3ccccc13)O2 (stereo unspecified)	–	–	–	–	53	–
CCN(CC)CCn1nc2c3c(cccc3c1=O)-c1ccccc1-2	70	–	–	–	106	–
C/C(=C\C=C(C#N)C#N)c1cc(C#N)c(N)o1	–	–	–	–	–	–
Cc1nn(-c2ccc(F)cc2)c2nc(N)c(C#N)c(-c3cccs3)c12	–	–	–	–	84	–
COc1ccc(NC(=O)CN(C)C(=O)C23CC4CC(CC(C4)C2)C3)cc1	–	–	–	–	–	–
Cc1ccc(S(=O)(=O)Nc2ccc(O)c3cccnc23)cc1	–	–	84	59	78	–
O=C(Nc1nc(-c2cccc3ccccc23)cs1)c1ccc2c(c1)S(=O)(=O)c1ccccc1C2=O	63	–	–	–	–	–
COC[C@H]1CCCN1[C@@H]1CS(=O)(=O)N[C@H]1COCc1ccccc1	·	–	–	–	–	–
COc1ccc2[nH]c(=O)c(CN(C3CCCCC3)C(c3nnnn3Cc3ccco3)C(C)C)cc2c1 (stereo unspecified)	–	46.2	–	–	–	–
COc1ccc(CCNC2=C(Cl)C(=O)N(CCc3ccc(OC)c(OC)c3)C2=O)cc1OC	–	–	–	–	80	–
CCCc1[nH]n(-c2ccc([N+](=O)[O-])cc2)c(=O)c1C(C)=NCc1ccncc1	–	–	–	–	–	–
CC1C/C(=N\Nc2ccc(S(N)(=O)=O)cc2[N+](=O)[O-])CC(C)(C)C1 (stereo unspecified)	–	–	–	–	–	–
C#CCOCCOCCOCCNc1nc(N2CCN(C(=O)CCCCCCCCCCNC(=O)[C@H](CCCCN)n3cc(CCO)nn3)CC2)nc(N2CCN(C(=O)CCCCCCCCCCNC(=O)[C@H](CCCCN)n3cc(CCCC(=O)O)nn3)CC2)n1	–	–	–	–	–	–
Cc1cc(C)c(S(=O)(=O)/N=C2\C=C(NS(=O)(=O)c3ccccc3)C(=O)c3ccccc32)c(C)c1	–	–	–	51	–	–
O=C(OCCC12CC3CC(CC(C3)C1)C2)c1ccc(NCc2cc(O)ccc2O)cc1	67.0	–	77.1	–	–	–
Nc1nc(N)c2cc(Sc3ccc(Cl)cc3)ccc2n1	·	–	–	–	103.9	–
CCN1CCN(CCCNC(=O)c2ccc(/C=C3/Oc4ccccc4N(Cc4cccc(C)c4)C3=O)cc2)CC1	75.6	–	–	–	74.8	–
COc1ccccc1NC(=O)c1ccc(CS(=O)(=O)c2ccc(C)cc2)cc1	–	–	–	–	–	–
CCOc1ccc2c(c1)C(C)=CC(C)(C)N2S(=O)(=O)c1ccc(C)cc1	75	–	–	61	–	–
C[C@@H](NC(=O)C1(c2ccccc2)CCN(C(=O)OC(C)(C)C)CC1)C(=O)N[C@@H](C(=O)O)c1ccccc1	–	–	–	–	–	–
Clc1cccc(N2CCN(Cc3ccc(Br)o3)CC2)c1	–	–	–	–	–	–
CCOC(=O)c1c(NC(=O)CSc2nccn2C)sc(C(=O)NC)c1C	–	–	–	–	–	–
Cc1ccc2nc(Cl)c3cc(C(=O)N(CCN(C)C)Cc4ccco4)sc3c2c1	–	–	–	–	93	–
CCCCCc1ccc(OCCC[n+]2ccccc2)c(CCCCC)c1	105	–	–	85	107	-91
SMILES	MITF TRPM1 inh	ABHD5 PLIN5 PPI	HIF-2a block	CF NFkB inh	Peg3 promoter	KKLEB tox
COCCCn1c(SC(C)C(=O)Nc2c(C)n(C)n(-c3ccccc3)c2=O)n[nH]c1=O (stereo unspecified)	–	–	–	–	–	–
OC(CN1CCN(c2ccccn2)CC1)Cn1c2ccc(Cl)cc2c2cc(Cl)ccc21 (stereo unspecified)	–	–	–	–	–	–
FC(F)(F)c1nnc(-c2ccccc2)nc1N1CCCC1	–	–	–	–	–	–
CCCCn1c(N)c(N(CC(C)C)C(=O)CCCc2cccs2)c(=O)[nH]c1=O	–	–	–	–	–	–
Cc1sc2ncn(CC(=O)N3CCN(c4ccccc4)CC3)c(=O)c2c1S(=O)(=O)N1CCOCC1	–	–	–	–	–	–
NC(CCc1ccccc1)c1csc(NC(=O)Nc2ccccc2Oc2ccccc2)n1 (stereo unspecified)	·	–	–	–	118	–
COc1ccc2oc(=O)c(C(=O)Nc3ccccc3O)cc2c1	–	–	–	–	–	–
Cn1c(CNC(=O)CNC(=O)c2ccc(F)cc2)cc(=O)n(C)c1=O	–	–	–	–	–	–
O=C(Nc1nc(-c2ccccc2)cs1)c1ccc2c(c1)S(=O)(=O)c1ccccc1C2=O	–	–	–	–	–	-57
Fc1ccc(C2CC(c3ccco3)=NN2c2ccccc2)cc1 (stereo unspecified)	–	–	–	–	–	–
COc1ccc(/C=C2\SC(=S)N(CCCC(=O)Nc3ccccn3)C2=O)cc1OC	–	–	40	–	–	–
CC(=NNC(=S)N1CCC1)c1ccccn1	69	–	–	–	–	–
COc1ccc(/C=C2\SC(=S)N(CCC(=O)NC3=NCCS3)C2=O)cc1OC	–	–	54.4	–	–	–
CCCCCCCCCCCCCCCC[N+](C)(C)CCN(Cc1ccc(OC)cc1)c1ncccn1	103	–	86	–	105	–
O=C1/C(=C\c2ccccc2)CCC/C1=C/c1ccccc1	–	–	–	–	–	–
COc1ccc(C(O)c2ncc(-c3ccccc3C)[nH]2)cc1F (stereo unspecified)	·	–	–	–	–	–
COc1ccc2nc(NN=C(C)c3ccccn3)cc(C)c2c1	77.1	–	–	–	–	–
O=C(Nc1cccc(-c2ccc(N3CCCCC3)nn2)c1)c1ccc(Br)o1	–	–	–	–	–	–
Cc1cccc(NC(=O)c2cc([N+](=O)[O-])ccc2N2CCOCC2)c1C	·	–	–	–	–	–
COc1ccc(CNC(=O)Nc2nc(C(N)Cc3ccc(C(F)(F)F)cc3)cs2)cc1 (stereo unspecified)	·	–	–	–	95	–
Cc1cc(C)nc(N/N=C/C2=C(O)CC(c3ccc(F)cc3)CC2=O)n1 (stereo unspecified)	·	–	–	–	–	–
COc1cccc2c1C(=O)c1c(O)c3c(c(O)c1C2=O)CC(O)(C(C)=O)CC3OC1CC(O)C(O)C(C)O1 (stereo unspecified)	77	–	–	–	–	–
COc1cccc(CN(C(=O)c2ccccc2Br)C2CCS(=O)(=O)C2)c1 (stereo unspecified)	–	–	–	–	–	–

Screening results deposited in PubChem BioAssay by several laboratories.
